Data from the supplement of paper PMC10849652.
The full data set covers some 7,900 targets. This sample favours those with a hit. About 0.6% of all pairs of compound and target were hits. Unmarked numbers belong to inactive results.

Key:
Assay in all cases: log2 fold change, soluble protein after heating vs DMSO (PISA); higher = thermal stabilisation; K562 cells, 10 uM, 30 min; active = over 0.2 and 3.5 SD of the protein, either way, in both replicates (recomputed)
[1] = compound: C#Cc1cccc(Nc2ncnc3cc(OCCOC)c(OCCOC)cc23)c1 [erlotinib]
Procedure, shortened: (§1)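 For each measurement, 10 μM compound was applied for 30 min to K562 cells at 2×10^6 cells/mL. Aliquots were heated for 3 min across 48°C-58°C, pooled, and extracted in PBS with 0.5% NP-40 at 4°C; the supernatant after 21,000xg for 90 min was soluble protein. This was quantified by TMTpro 16plex LC-MS/MS with channel sums equalised, and thermal stability was reported relative to control samples from duplicates, on a log2 fold-change scale.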

[2] = compound: C/C(=N\NC(=O)C1=CC(=CC=C1)S(=O)(=O)N2CCOCC2)/C3=C(C=CC(=C3)Cl)O
Procedure, shortened: as §1

[3] = compound: C1=CC(=C(C=C1Cl)C2=NC3=NC=CN=C3C(=N2)NC4=CC=NC=C4)F
Procedure, shortened: as §1

[4] = compound: C1=CC(=CC=C1C2=NC3=C(N2)C=C(C=C3)C(=O)N)OC4=CC=C(C=C4)Cl
Procedure, shortened: as §1

[5] = compound: C1=CC2=C(C=CC(=C2)/C=C\3/C(=O)NC(=NCC4=CC=CS4)S3)N=C1
Procedure, shortened: as §1

[6] = compound: C1=CC2=NC=CN=C2C=C1/C=C/3\C(=O)NC(=O)S3
Procedure, shortened: as §1

[7] = compound: C1=CC=C(C=C1)C2=NC(=C(N2)C3=CC=NC=C3)C4=CC(=C(C=C4)Cl)O
Procedure, shortened: as §1

[8] = compound: C1=CC=C2C(=C1)C3=NNC4=CC=CC(=C43)C2=O
Procedure, shortened: as §1

[9] = compound: C1CCN(C1)C(=O)NC2=CC=CC(=C2)NC3=NC=C(C(=N3)NCCC4=CN=CN4)Br
Procedure, shortened: as §1

[10] = compound: C1CN(CCC1(CC2=CC=C(C=C2)Cl)N)C3=NC=NC4=C3C=CN4
Procedure, shortened: as §1

[11] = compound: C1COCCN1CCN2C3=CC=CC=C3N=C2NC(=O)C4=CC(=CC=C4)[N+](=O)[O-] [IRAK-1-4 Inhibitor I]
Procedure, shortened: as §1

[12] = compound: C=CC(=O)N1CCC[C@@H](n2nc(-c3ccc(Oc4ccccc4)cc3)c3c(N)ncnc32)C1 [ibrutinib]
Procedure, shortened: as §1

[13] = compound: CC(=O)c1cnc2ccc(-c3cc(Cl)c(O)c(Cl)c3)nc2c1N[C@H]1CC[C@H](CN(C)C)CC1
Procedure, shortened: as §1

[14] = compound: CC(C)(C)Cn1c(N)nc2ccc(-c3[nH]c(C(C)(C)C)nc3-c3ccc(F)cc3)nc21 [ralimetinib]
Procedure, shortened: as §1

[15] = compound: CC(C)(O)CC(=O)NCCn1ccc2ncnc(Nc3ccc(Oc4cccc(C(F)(F)F)c4)c(Cl)c3)c21
Procedure, shortened: as §1

[16] = compound: CC(C)C1=C2N=C(C=C(N2N=C1)NCC3=CC=CC=C3)NCCCCCCN
Procedure, shortened: as §1

[17] = compound: CC(C)C[C@@H](C=O)NC(=O)[C@H](CC(C)C)NC(=O)[C@H](CC(C)C)NC(=O)OCc1ccccc1
Procedure, shortened: as §1

[18] = compound: CC(C)N(C[C@H]1O[C@@H](n2cnc3c(N)ncnc32)[C@H](O)[C@@H]1O)[C@H]1C[C@@H](CCc2nc3cc(C(C)(C)C)ccc3[nH]2)C1 [pinometostat]
Procedure, shortened: as §1

[19] = compound: CC1=C(C(CC(=O)N1)C2=CC=C(C=C2)C(F)(F)F)C(=O)NC3=C(C=C4C(=C3)C=NN4)F
Procedure, shortened: as §1

[20] = compound: CC1=C(C2=C(C=C1)C(=O)C3=CC=CC=C3N2CCCN)C
Procedure, shortened: as §1

Sequence of UniProt Q9NXE4 (Q9NXE4 whole entry, looked up): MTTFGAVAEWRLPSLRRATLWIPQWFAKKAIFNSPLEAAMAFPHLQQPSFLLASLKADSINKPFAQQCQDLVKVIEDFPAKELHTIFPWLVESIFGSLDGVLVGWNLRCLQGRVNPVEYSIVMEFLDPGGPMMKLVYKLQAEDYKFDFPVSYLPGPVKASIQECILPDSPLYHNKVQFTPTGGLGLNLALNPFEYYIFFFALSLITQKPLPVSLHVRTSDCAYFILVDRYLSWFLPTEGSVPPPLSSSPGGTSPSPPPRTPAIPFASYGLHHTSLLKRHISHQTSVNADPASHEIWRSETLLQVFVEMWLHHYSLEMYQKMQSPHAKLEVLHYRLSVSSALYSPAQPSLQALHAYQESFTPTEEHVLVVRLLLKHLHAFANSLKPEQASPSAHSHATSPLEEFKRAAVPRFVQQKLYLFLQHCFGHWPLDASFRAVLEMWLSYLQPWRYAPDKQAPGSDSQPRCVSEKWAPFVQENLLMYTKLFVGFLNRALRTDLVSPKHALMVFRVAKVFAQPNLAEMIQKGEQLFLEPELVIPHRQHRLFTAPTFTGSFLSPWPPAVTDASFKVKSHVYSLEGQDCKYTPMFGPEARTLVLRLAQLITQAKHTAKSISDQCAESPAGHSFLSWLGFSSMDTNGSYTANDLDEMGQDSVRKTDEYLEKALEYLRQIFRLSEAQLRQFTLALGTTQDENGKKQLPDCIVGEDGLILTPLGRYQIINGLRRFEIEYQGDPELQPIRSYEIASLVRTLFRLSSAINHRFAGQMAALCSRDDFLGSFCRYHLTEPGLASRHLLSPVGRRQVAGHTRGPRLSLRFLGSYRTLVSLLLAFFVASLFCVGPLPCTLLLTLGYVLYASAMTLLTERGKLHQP
Sequence of UniProt O60493 (O60493 whole entry, looked up): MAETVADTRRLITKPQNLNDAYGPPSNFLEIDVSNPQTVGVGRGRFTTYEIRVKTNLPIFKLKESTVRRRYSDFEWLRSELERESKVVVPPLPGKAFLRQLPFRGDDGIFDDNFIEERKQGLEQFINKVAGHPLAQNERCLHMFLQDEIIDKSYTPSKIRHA
Sequence of UniProt Q8NBW4 (Q8NBW4 whole entry, looked up): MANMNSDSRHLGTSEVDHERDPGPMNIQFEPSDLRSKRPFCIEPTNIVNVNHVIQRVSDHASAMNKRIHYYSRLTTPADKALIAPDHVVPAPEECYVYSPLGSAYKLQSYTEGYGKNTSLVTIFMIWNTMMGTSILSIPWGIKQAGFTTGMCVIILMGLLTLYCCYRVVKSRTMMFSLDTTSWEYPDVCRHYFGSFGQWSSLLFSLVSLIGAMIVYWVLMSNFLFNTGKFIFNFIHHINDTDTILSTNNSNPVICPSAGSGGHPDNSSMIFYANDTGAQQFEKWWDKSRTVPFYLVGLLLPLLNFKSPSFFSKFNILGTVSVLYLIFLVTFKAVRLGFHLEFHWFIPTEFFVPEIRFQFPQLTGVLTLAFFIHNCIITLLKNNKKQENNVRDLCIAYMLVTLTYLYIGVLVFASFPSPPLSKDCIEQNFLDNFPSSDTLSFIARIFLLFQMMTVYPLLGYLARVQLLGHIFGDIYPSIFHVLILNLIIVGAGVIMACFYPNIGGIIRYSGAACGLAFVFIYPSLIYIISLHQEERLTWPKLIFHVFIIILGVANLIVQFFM
Sequence of UniProt Q5JUR7 (Q5JUR7 whole entry, looked up): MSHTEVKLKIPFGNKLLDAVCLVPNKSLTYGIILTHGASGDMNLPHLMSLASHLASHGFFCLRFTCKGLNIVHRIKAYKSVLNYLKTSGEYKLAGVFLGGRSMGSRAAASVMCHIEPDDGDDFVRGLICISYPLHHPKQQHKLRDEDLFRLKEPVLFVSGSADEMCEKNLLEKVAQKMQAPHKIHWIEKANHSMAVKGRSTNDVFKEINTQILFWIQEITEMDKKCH
Sequence of UniProt Q86VP1 (Q86VP1 whole entry, looked up): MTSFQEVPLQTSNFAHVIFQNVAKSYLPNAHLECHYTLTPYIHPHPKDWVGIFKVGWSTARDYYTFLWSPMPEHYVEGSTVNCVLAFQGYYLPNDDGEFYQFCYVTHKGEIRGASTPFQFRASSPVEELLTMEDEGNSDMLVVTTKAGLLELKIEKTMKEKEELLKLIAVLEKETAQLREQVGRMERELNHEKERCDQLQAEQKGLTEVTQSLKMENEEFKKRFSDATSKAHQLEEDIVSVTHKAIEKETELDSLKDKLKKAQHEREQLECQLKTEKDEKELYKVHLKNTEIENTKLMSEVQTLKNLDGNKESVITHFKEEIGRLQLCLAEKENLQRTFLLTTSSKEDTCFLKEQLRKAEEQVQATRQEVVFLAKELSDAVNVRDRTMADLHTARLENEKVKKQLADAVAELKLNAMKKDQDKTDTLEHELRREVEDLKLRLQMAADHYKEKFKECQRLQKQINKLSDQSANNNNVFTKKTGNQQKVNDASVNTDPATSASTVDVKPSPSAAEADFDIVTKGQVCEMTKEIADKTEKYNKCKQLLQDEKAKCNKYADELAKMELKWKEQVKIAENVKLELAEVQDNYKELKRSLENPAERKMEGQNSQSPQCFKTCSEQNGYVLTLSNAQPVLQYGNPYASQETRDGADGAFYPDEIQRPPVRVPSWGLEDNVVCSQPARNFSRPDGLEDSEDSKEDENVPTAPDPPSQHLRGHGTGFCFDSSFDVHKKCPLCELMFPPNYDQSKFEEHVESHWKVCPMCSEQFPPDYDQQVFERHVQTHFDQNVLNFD
Sequence of UniProt Q969G3 (Q969G3 whole entry, looked up): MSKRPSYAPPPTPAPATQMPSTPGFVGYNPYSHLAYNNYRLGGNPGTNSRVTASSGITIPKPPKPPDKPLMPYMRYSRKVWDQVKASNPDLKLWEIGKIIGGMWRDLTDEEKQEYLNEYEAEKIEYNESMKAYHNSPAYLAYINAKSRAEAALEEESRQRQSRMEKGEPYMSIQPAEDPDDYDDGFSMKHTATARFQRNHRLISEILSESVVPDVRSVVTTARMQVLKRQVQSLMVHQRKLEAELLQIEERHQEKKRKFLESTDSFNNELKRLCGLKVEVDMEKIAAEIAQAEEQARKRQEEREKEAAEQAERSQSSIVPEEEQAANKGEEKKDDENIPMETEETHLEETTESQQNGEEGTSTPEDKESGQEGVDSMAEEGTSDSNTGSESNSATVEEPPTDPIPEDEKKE
Sequence of UniProt Q9H2G2 (Q9H2G2 whole entry, looked up): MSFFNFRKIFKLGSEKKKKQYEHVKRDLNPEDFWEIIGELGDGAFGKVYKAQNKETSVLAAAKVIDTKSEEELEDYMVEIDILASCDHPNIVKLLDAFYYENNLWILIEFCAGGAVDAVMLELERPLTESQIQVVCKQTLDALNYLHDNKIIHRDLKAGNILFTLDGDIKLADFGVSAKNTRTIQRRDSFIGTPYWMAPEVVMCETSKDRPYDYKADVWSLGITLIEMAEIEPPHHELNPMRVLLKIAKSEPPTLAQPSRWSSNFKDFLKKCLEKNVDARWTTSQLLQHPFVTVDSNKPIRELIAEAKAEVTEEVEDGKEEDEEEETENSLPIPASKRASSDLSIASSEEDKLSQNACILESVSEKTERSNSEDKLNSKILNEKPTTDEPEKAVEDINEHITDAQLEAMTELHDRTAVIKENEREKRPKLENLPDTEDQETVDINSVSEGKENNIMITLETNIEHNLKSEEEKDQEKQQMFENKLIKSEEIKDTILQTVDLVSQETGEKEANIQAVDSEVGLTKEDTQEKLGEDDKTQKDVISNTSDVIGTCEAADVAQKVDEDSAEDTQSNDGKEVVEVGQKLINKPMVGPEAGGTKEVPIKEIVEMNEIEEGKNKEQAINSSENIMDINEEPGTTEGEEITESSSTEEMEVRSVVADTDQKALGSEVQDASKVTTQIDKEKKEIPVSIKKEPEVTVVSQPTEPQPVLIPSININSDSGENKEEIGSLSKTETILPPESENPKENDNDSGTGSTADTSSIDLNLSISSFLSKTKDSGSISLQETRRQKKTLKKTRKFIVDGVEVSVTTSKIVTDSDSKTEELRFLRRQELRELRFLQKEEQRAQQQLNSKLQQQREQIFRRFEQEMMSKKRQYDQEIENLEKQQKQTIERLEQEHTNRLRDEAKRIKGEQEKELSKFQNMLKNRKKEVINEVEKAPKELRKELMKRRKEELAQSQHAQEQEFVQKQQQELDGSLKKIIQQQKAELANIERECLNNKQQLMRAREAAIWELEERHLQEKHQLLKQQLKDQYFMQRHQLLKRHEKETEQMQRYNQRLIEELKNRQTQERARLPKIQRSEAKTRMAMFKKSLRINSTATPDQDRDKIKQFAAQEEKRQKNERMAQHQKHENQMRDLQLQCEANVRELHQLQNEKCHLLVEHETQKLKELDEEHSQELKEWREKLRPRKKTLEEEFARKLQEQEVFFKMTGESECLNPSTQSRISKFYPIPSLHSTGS
Sequence of UniProt Q96BW9 (Q96BW9 whole entry, looked up): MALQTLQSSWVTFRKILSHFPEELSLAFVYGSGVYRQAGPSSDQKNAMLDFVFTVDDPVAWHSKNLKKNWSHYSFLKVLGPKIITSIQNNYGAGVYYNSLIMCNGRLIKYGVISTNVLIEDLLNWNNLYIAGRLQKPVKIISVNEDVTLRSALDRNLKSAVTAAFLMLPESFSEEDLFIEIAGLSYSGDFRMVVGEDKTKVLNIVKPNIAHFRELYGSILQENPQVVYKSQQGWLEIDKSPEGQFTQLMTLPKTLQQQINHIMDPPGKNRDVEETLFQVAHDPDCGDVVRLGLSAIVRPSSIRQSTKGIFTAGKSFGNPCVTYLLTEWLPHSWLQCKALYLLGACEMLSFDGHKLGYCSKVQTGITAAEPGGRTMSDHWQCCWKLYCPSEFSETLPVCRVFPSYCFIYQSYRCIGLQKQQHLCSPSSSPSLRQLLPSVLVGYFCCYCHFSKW
Sequence of UniProt Q01130 (Q01130 whole entry, looked up): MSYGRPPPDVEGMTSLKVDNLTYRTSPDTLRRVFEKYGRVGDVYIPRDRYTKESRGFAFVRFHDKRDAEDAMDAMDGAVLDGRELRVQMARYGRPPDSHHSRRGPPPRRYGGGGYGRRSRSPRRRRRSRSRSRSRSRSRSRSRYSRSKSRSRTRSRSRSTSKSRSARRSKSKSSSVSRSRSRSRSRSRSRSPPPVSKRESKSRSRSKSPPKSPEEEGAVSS

Target	log2 fold change [1]	log2 fold change [2]	log2 fold change [3]	log2 fold change [4]	log2 fold change [5]	log2 fold change [6]	log2 fold change [7]	log2 fold change [8]	log2 fold change [9]	log2 fold change [10]	log2 fold change [11]	log2 fold change [12]	log2 fold change [13]	log2 fold change [14]	log2 fold change [15]	log2 fold change [16]	log2 fold change [17]	log2 fold change [18]	log2 fold change [19]	log2 fold change [20]
TEX30 (UniProt Q5JUR7)	0.183	0.165	-0.011	-0.013	0.188	0.025	-0.01	0.046	-0.147	-0.029	-0.013	0.08	-0.048	0.053	-0.251	-0.075	0.03	0.105	0.061	0.028
TM9SF2 (UniProt Q99805)	0.012	0.025	0.037	-0.006	0.027	-0.021	0.04	0.009	-0.04	0.063	0.06	0.01	-0.04	-0.049	0.021	-0.436 (active)	-0.012	-0.003	0.008	0.027
SMARCE1 (UniProt Q969G3)	0.101	0.04	0.017	0	0.009	0	0.001	-0.057	0.075	-0.127	-0.29	0.185	-0.006	0.163	-0.043	-0.128	-0.037	-0.031	0.21	-0.091
SLC38A9 (UniProt Q8NBW4)	0.008	-0.023	-0.018	0.02	0.046	0.063	-0.071	-0.011	-0.042	0.055	-0.028	-0.005	-0.019	0	0.089	-0.368 (active)	0.049	-0.023	0.023	-0.1
TAX1BP1 (UniProt Q86VP1)	-0.079	-0.005	0.007	0.044	0.035	0.037	-0.044	-0.006	-0.015	-0.027	-0.015	-0.007	-0.195	0.066	-0.008	-0.124	0.076	0.088	0.075	-0.006
TAMM41 isoform 3 (UniProt Q96BW9)	0.047	0.03	0.058	-0.007	0.061	0.009	0.045	0.007	-0.007	0.056	0.075	0.022	-0.061	-0.04	-0.172	-0.214	0.043	0.015	0.013	0.169
TFAM (UniProt Q00059)	-0.085	-0.071	-0.127	0.031	-0.009	-0.022	-0.068	-0.05	0.06	-0.078	-0.047	0.03	0.07	0.044	0.043	0.007	0.056	0.05	0.002	-0.414 (active)
SMPD4 isoform 4 (UniProt Q9NXE4)	0.073	0.064	-0.034	0.005	0.098	0.158	-0.021	-0.076	0.023	-0.011	-0.034	-0.044	0.12	-0.072	-0.095	-0.279 (active)	0.005	-0.002	-0.019	0.038
SLK isoform 2 (UniProt Q9H2G2)	-0.023	0.083	-0.098	-0.001	0.043	0.075	-0.135	-0.047	-0.028	-0.057	-0.008	-0.123	0.04	0.005	-0.216	0.002	0.022	0.022	-0.025	0.073
SNX3 (UniProt O60493)	0.129	0.074	-0.056	-0.052	0.078	-0.058	0.123	-0.136	0.026	-0.068	-0.049	0.011	-0.028	-0.059	-0.104	-0.187	0.084	0.073	-0.022	0.053
SRSF2 (UniProt Q01130)	-0.003	-0.034	-0.13	0.02	-0.029	-0.032	-0.038	-0.032	0.041	-0.027	-0.069	0.016	-0.073	0.01	0.055	0.03	0.09	0.022	0.02	-0.02
STK39 (UniProt Q9UEW8)	0.064	0.07	0.038	-0.096	0.035	0.06	0.034	0.019	0.014	-0.025	0.048	-0.006	-0.3 (active)	0.022	-0.09	-0.124	-0.018	-0.02	0.013	0.007
TBC1D15 isoform 3 (UniProt Q8TC07)	-0.007	0.075	0.024	-0.029	0.059	0.067	0.029	-0.035	0.016	-0.048	0.235	-0.021	0.009	0.041	-0.082	-0.326 (active)	0.012	0.056	0	-0.01
SNX9 (UniProt Q9Y5X1)	-0.005	0.047	-0.004	-0.024	0.004	0.014	-0.006	-0.011	-0.01	0.028	-0.011	0.025	-0.043	0.005	0.002	0.014	0.029	0.04	0.024	0.02
STEAP3 isoform 2 (UniProt Q658P3)	0.053	0.038	0.017	-0.019	0.053	0.02	-0.008	0.004	-0.036	0.032	-0.002	-0.005	-0.067	0.013	-0.087	-0.011	0.032	0.043	0.019	0.044
SYMPK (UniProt Q92797)	-0.005	0.179	0.005	-0.114	0.189	0.033	0.093	-0.065	-0.101	0.04	-0.029	-0.087	-0.057	0.099	-0.296	-0.026	-0.061	-0.115	0.078	-0.033
